PMC4336329 (PLoS ONE, 2015)
Among all 310,000 compounds or so, about 14,000 (4.5%) showed an effect of 50% or more. Effects have a minus sign here. The sample as a whole holds a higher share of strong results than the screen did.

target: human ether-à-go-go-related gene (hERG) potassium channel (human, UniProt Q12809); test: primary screen, population patch clamp on CHO cells stably expressing hERG; higher = less effect of the substance
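Further: peak tail current of the secondary pulse compared with the same well before compound.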

human ether-à-go-go-related gene (hERG) potassium channel, sequence (Q12809 whole entry, looked up): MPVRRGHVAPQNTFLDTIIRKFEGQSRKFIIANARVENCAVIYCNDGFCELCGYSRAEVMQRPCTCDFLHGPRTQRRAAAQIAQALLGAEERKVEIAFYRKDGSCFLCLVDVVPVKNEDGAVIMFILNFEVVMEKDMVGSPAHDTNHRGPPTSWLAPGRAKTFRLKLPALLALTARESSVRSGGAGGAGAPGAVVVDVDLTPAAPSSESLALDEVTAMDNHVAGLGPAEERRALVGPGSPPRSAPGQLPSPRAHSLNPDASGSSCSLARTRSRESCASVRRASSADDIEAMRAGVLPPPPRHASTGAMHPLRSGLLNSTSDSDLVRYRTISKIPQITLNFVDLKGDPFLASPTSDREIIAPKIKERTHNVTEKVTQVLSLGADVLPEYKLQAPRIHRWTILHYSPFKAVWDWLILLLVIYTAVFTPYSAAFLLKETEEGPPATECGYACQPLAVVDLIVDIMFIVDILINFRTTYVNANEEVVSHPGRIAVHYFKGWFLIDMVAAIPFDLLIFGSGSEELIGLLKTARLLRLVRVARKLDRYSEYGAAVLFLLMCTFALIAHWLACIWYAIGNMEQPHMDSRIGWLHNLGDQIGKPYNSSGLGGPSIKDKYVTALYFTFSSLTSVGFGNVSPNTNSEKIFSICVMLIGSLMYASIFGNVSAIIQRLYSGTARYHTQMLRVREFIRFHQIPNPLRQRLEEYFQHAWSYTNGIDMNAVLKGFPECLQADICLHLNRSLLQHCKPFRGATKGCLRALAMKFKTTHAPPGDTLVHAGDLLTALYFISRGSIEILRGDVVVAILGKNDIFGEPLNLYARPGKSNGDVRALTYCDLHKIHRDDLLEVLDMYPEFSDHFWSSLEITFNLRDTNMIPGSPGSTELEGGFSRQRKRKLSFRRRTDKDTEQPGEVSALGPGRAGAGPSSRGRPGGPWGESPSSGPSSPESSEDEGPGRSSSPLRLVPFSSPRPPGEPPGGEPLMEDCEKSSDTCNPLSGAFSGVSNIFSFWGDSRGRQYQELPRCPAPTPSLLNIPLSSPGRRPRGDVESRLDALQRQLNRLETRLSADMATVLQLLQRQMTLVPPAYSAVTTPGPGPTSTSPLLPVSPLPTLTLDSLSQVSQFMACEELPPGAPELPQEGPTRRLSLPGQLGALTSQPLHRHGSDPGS

SMILES	hERG current change (%, negative = inhibition) at 10uM
CC(C)(C)NC(=O)C(c1cccs1)N(C(=O)c1csnn1)c1cccc(F)c1 (stereo not shown)	-7.68%
O=C(NCCOc1ccc(Cl)cc1)c1ccc2c(c1)OCCO2	-7.8%
O=C(NCCCN1CCOCC1)c1sc2cc(Cl)ccc2c1Cl	-69.6%
COc1cc(SC)ccc1C(=O)N1CCN(c2ccccc2OC)CC1	-24.5%
Cc1ccc(C)n1CCN1CCN(C(=O)CC#N)CC1	16.3%
Cc1ccc2nc(CSc3nnc(-c4ccco4)n3-c3ccccc3)cc(=O)n2c1	-21.1%
CSc1ccccc1NC(=O)Cc1ccc(Br)cc1	-10.2%
Cc1nc2c(C#N)cnn2c2c1CCN2CC1CCCO1 (stereo not shown)	-51.7%
Cc1nc2ccccc2n1CCN1CCOCC1.Cl	23.3%
O=C1Nc2ccc(F)cc2C12Nc1ccccc1-c1nnc(SCc3ccccc3)nc1O2 (stereo not shown)	-13.2%
COc1ccc(CCn2c(=N)c(C(=O)NCC3CCCO3)cc3c(=O)n4ccccc4nc32)cc1OC (stereo not shown)	-75.9%
O=C(Nc1ccnn1C1CCN(CCCC2CCCC2)CC1)c1ccccc1	-73.1%
CCn1c(=N)n(CC(O)c2cccs2)c2ccccc21.Cl (stereo not shown)	-60.4%
CCN(CC)S(=O)(=O)c1cccc(-c2n[nH]c(=S)n2/N=C/c2ccc(C(=O)OC)cc2)c1	-34%
COCCCN1C(=O)c2ccc(C(=O)O)cc2C1=O	-0.568%
Cc1cc(N=NC(=O)c2ccccc2)ccc1O	4.74%
COc1ccc(-c2csc3ncn(Cc4ccccc4)c(=O)c23)cc1	-0.922%
CC1CCCCN1CC(O)COc1ccc(OCC(O)CN2CCCCC2C)cc1 (stereo not shown)	16.4%
CCOc1ccc(NC(=O)NCc2ccco2)cc1	16.4%
N#C/C(N)=C(/C#N)N=Cc1cccc(Cl)c1	4.99%
COc1cc2c(cc1OC)C(C(=O)N1CCOCC1)C(c1cccs1)N(C)C2=O (stereo not shown)	4.09%
CC1CCN(CCCCOc2ccccc2Br)CC1	-48.9%

SMILES	hERG current change (%, negative = inhibition) at 10uM
Cc1ccc2c(CC(=O)N3CCOCC3)coc2c1	8.58%
Cc1nn(C2CCS(=O)(=O)C2)c(Cl)c1/C=C/C(=O)OCC(=O)Nc1ccc2c(c1)OCO2 (stereo not shown)	7.01%
Cl.Oc1ccccc1Nc1nc(NCc2ccccc2)c2ccccc2n1	-1.42%
COc1ccc(NP(=O)(Nc2ccc(OC)cc2)Oc2ccccc2)cc1	-13.9%
CCNC(=O)c1ccccc1NC(=O)c1cccc(S(=O)(=O)N2CCC(C)CC2)c1	-55.4%
O=C(Nn1c(-c2ccccc2)nc2ccccc2c1=O)c1ccco1	3.87%
CC(=O)Cc1nsc(NC(=O)c2ccc(-c3cc(C(F)(F)F)ccc3Cl)o2)n1	22.7%
COc1cccc(OCC(O)CN2CCC(C)CC2)c1.Cl (stereo not shown)	-12.3%
Cc1ccc(S(=O)(=O)N(C)C)cc1NC(=O)C(C)OC(=O)c1ccc2ccccc2n1 (stereo not shown)	-26.8%
CCCCc1cc2ccccc2c(OCCN(C)C)n1.Cl	-61.9%
Cc1ccc(C(=O)N/N=C2\SCC(=O)N2c2cc(C)ccc2C)cc1	8.16%
CCN(CC)S(=O)(=O)c1ccc(NC(=O)c2cc(C(=O)OC)cc([N+](=O)[O-])c2)cc1	10.3%
COc1ccc(-n2nc(C(=O)NCC(=O)N3CCN(c4cccc(Cl)c4)CC3)c3ccccc3c2=O)c(OC)c1	-2.74%
Cc1cc(Br)ccc1NC(=O)C1CCN(S(=O)(=O)c2cnc[nH]2)CC1	8.88%
CC(c1ccc(F)cc1)n1c(-c2ccc3ccccc3n2)n[nH]c1=S (stereo not shown)	18.1%
O=S(=O)(Cc1ccccc1)Nc1ccc(S(=O)(=O)N2CCCC2)cc1	5.25%
Cn1c(CNC(=O)CNC(=O)Cc2ccc(Cl)cc2)cc(=O)n(C)c1=O	18.9%
Nc1nc(-c2ccc(Cl)cc2)nn1C(=O)c1ccco1	23.3%
CC(C)(C)NC(=O)C(c1ccccn1)N(C(=O)C1CSC(=O)C1)c1ccc(F)cc1 (stereo not shown)	6.26%
Cn1c(=O)c2c(nc(CN3CCN(C(=O)c4ccco4)CC3)n2CCCO)n(C)c1=O	-27.6%
CC(C)(C)NC(=O)[C@@H]1C[C@@H]2CCCC[C@@H]2CN1C[C@@H](O)[C@H](Cc1ccccc1)NC(=O)[C@H](CC(N)=O)NC(=O)c1ccc2ccccc2n1	-9.59%
CN1CCN(C2Cc3ccc(F)cc3Sc3cc(F)c(Cl)cc32)CC1.CS(=O)(=O)O.O (stereo not shown)	-77.3%

SMILES	hERG current change (%, negative = inhibition) at 10uM
CCOC(=O)N1CCN(C(=O)C2CCCN(S(=O)(=O)c3ccc(F)cc3)C2)CC1 (stereo not shown)	-10.1%
Cc1ccc(C(=O)N[C@H](C(=O)Nc2sccc2C(N)=O)C(C)C)cc1	5.47%
Cc1cccc(NC(=S)NCCc2ccc(S(N)(=O)=O)cc2)c1C	11.4%
CCCC(C)C1(CC)C(=O)NC(=Nc2ccc(F)cc2)NC1=O (stereo not shown)	17.5%
O=C(Nc1cccc(C(F)(F)F)c1)c1cccnc1	-21.3%
O=C(CN1C2=NCCCN2c2ccccc21)c1cccs1	-18.4%
COc1ccc(N(CC(=O)Nc2ccc(F)c(F)c2)S(=O)(=O)c2c(C)[nH]c(=O)[nH]c2=O)cc1	19.9%
Cn1c(=O)c2c(nc(NCCCO)n2C/C=C/c2ccccc2)n(C)c1=O	-21%
O=C1CCN(CCc2ccccc2)CCN1[C@H](CO)Cc1ccccc1	-44.4%
COc1ccccc1CNC(=O)CS(=O)Cc1nc(-c2ccc(OC)c(OC)c2)oc1C (stereo not shown)	-6.47%
CCN1CCN(c2ccc(S(=O)(=O)N3CCCCC3)cc2NC(=O)COc2ccc(F)cc2Cl)CC1	-65.1%
Cc1cc(C(=O)N2CCN(c3ccc([N+](=O)[O-])cc3)CC2)co1	-75.5%
O=C(NC1CCCCC1)C(c1cccs1)N(C(=O)Cc1c[nH]c2ccccc12)c1ccc(F)cc1 (stereo not shown)	14.7%
C[C@]12CC[C@@H]3c4ccc(O)c(O)c4CC[C@H]3[C@@H]1CC[C@@H]2O	15.4%
CC(C)(SC(=S)N1CCCCCC1)C(=O)O	24.3%
COc1cccc(N2CCN(C(=O)CCC(=O)N3CCOc4ccc(C)cc43)CC2)c1	-30.3%
C/C=C(/C)C(=O)O[C@@H]1c2c(ccc3ccc(=O)oc23)O[C@@H]1C(C)(C)OC(=O)/C(C)=C\C	-0.936%
CCN(CC)CCCNC(=O)c1cn(-c2cccc(OC)c2)c(=O)c2ccccc12	-68.5%
O=C(Nc1cccc(Cl)c1)N1CCN2C(=O)c3ccccc3C12c1ccccc1 (stereo not shown)	-24.3%
CN(CCCC(=O)NCc1ccccc1)S(=O)(=O)c1ccc([N+](=O)[O-])cc1	-65.6%
Cc1ccc(CNC(=O)CCSCc2ccc(C)cc2)cc1	-2.27%
O=C1c2cccnc2C(=O)N1Cc1ccc(S(=O)(=O)NCc2ccco2)s1	16.2%

SMILES	hERG current change (%, negative = inhibition) at 10uM
O=C(N1CCCC1)N1CCN(S(=O)(=O)c2ccccc2)CC1	7.18%
COc1ccc(C(=O)C(Sc2nnc(C)c(=O)[nH]2)c2ccc(OC)cc2)cc1 (stereo not shown)	-12.3%
COC(=O)C1=CNC=C(C(=O)OC)C1c1ccc(Cl)cc1	-8.91%
COc1ccc(C)cc1-n1c(SCC(=O)NC2CC2)nc2ccccc2c1=O	-17.4%
COc1cc(/C=N/NC(=O)C2CCN(CC(O)COCc3ccccc3)CC2)cc(OC)c1OC (stereo not shown)	-71.7%
Cc1cc(CN(C)C(=O)CC2C(=O)NCCN2Cc2ccc(F)c(F)c2)on1 (stereo not shown)	31.1%
Cc1cccc(CCNC(=O)CCNS(=O)(=O)c2cc(Br)cnc2N)c1	-5.7%
O=C(NC1CCCC1)C(=O)N(Cc1cccnc1)C(C(=O)NC1CCCC1)c1ccco1 (stereo not shown)	19.6%
COc1cc(NC(=O)CCc2nnc3ccc(N4CCN(c5cccc(OC)c5)CC4)nn23)cc(OC)c1	7.07%
Cc1cc(C(F)F)n2ncc(C(=O)NC3CCCCCC3)c2n1	-11.5%
CCCCC(=O)N1CCN(c2nc3ccc(Br)cc3s2)CC1	-69.4%
COc1cccc(CNC(=O)CCNS(=O)(=O)c2cccs2)c1	-5.11%
Cl.OC(CN1CCCCC1)CN(c1ccccc1)c1ccccc1 (stereo not shown)	-63.2%
N#CC1=C(N)Oc2c(c(=O)oc3ccccc23)C1c1cccnc1 (stereo not shown)	5.62%
FC(F)(F)c1ccc(CNCCc2ccc3c(c2)OCO3)cc1.O=C(O)C(=O)O	-60.3%
O=C(Nc1cccnc1)c1ccccc1-c1nc(-c2ccccc2F)no1	-16.4%
Cc1ccc(-n2c3c(cc(C(=O)NCC(=O)c4ccccc4)c2=O)C(=O)CCC3)cc1	10.2%
CCCC(=O)Nc1ccc(C(=O)N/N=C/c2cccnc2)cc1	-8.24%
Cc1c(NC(=O)COC(=O)c2cc3c4ccccc4n(C)c3s2)c(=O)n(-c2ccccc2)n1C	-11.8%
